Unmarked numbers belong to inactive results. No rule for the calls is given here.
experiment: Vero 76 cell cytotoxicity, cytotoxicity control for VEEV inhibitor project, set 7 (AID 624450); conditions: Vero 76 cell viability, cytotoxicity counter-screen; series mostly up to 25 µM; viability: at the top concentration

Row | SMILES | viability [%]
1 | CCN1CCN(Cc2nc3ccc(C(=O)O)cc3c(=O)n2-c2ccccc2)CC1 | 87.7
2 | CCN1CCN(Cc2nc3ccc([N+](=O)[O-])cc3c(=O)n2-c2ccccc2F)CC1 | 78.8
3 | O=c1c2cc([N+](=O)[O-])ccc2nc(CN2CCNCC2)n1-c1ccsc1 | 84.1
4 | COc1cccc(-n2c(CN3CCNCC3)nc3ccc([N+](=O)[O-])cc3c2=O)c1 | 84.9
5 | COc1ccc(-n2c(CN3CCNCC3)nc3ccc([N+](=O)[O-])cc3c2=O)cc1 | 85.9
6 | CCN1CCN(Cc2nc3ccc([N+](=O)[O-])cc3c(=O)n2C)CC1 | 85.9
7 | COc1ccccc1-n1c(CN2CCNCC2)nc2ccc([N+](=O)[O-])cc2c1=O | 75.6
